# Assay outcomes: PubChem BioAssay, National Center for Advancing Translational Sciences (NCATS)
# Only some compounds are listed: those with a hit (about 1.2% of all), similar ones and a draw of the others.
# GoLoco inh red: blocks human Gai1 binding to RGS12 GoLoco peptide, red readout | P63096 | Gai1:RGS12 GoLoco peptide FP, rhodamine, 10 min | Potency, µM (top dose mostly 61.6 µM), without a hit: top-dose activity, negative = inhibition, actives largely listed as inhibitors | 0.44% of 230,000 active; active = well fitted inhibition curve with a large enough effect, not every such curve was filed as active; inactive = no such curve, though single readings can be large or run the other way; note: potency is the fitted concentration of half-maximal effect; nearly all actives have a fitted effect of over 30% in size
# Pin1 inh: blocks the human prolyl isomerase Pin1; Pin1 FP peptide displacement, HiFluor488, 10 min; Potency, µM (titrated, usually from 115 µM), inactives show top-dose activity, negative = inhibition, actives largely listed as inhibitors; 0.009% of 390,000 active; AID 504891; active = well fitted inhibition curve with a large enough effect in the polarisation, with a control signal flat, not every such curve was filed as active; inconclusive = small, poorly fitted or top-dose-only effect, or effect the other way, or a change in a side signal; inactive = no such curve, though single readings can be large or run the other way; the % refers to the polarisation; note: potency is the fitted concentration of half-maximal effect
# PGK inhibitor: inhibitors of T. brucei phosphoglycerate kinase | PGK/GAPDH coupled, Kinase-Glo luminescence, 60 min | AID 602233 | 0.043% of 380,000 active | Potency, µM (top dose mostly 57.5 µM), for the others: at the top dose activity change, negative = inhibition, hits mostly inhibitors; note: potency is the fitted concentration of half-maximal effect; nearly all actives have a fitted effect of over 60% in size
#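 Recombinant glycosomal PGK reaction used 1,3-bisphosphoglycerate generated in-well by GAPDH (100nM final) in 100mM TEA pH 7.6, 5mM MgCl2, 0.01% Tween-20. After 60 minutes at room temperature, ATP was read by Kinase-Glo Plus luminescence end-point.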
# PI5P4K alpha inh: inhibitors of human PI5P4K alpha; P48426; PI5P4Kalpha enzyme, ADP-Glo luminescence, 60 min; stronger effect = lower value; max response, %; 1.2% of 330,000 active; AID 652105; active = max response of -50% or lower; inconclusive = between -30% and -50%; inactive = -30% or higher; note: value at the top dose of about 77 µM
# Target sequence (P48426 whole entry, looked up): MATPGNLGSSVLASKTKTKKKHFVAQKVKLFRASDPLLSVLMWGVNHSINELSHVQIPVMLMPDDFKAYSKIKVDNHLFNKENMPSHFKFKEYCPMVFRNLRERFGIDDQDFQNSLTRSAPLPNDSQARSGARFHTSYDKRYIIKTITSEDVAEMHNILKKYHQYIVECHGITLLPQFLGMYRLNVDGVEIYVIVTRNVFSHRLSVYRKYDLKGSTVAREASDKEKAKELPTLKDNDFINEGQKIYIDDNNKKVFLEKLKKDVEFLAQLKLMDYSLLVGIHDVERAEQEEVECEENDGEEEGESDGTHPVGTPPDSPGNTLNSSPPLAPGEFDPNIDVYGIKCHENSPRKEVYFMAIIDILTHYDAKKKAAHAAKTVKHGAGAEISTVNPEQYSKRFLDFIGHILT
#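 ADP-Glo luminescence end-point read after a 60 min room-temperature kinase reaction of PI5P4Kalpha plus substrate, initiated with ATP at 5 microM final. Buffer: 0.038 M HEPES pH 7.4, EGTA, 0.1% CHAPS, 5% DMSO.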
# PI4K2A inh: PI4K2A (human) kinase inhibition; Q9BTU6; purified PI4K2A, ADP-Glo luminescence, 1 h; stronger effect = lower value; activity change, negative = inhibition, % at 76.9 µM; 0.13% of 420,000 active; in the data active = activity change below about -50%; inconclusive = mostly about -30% to -49%;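 note: -100% = wells without enzyme as full effect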
#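 In this quantitative HTS, ADP production by PI4K2A was quantified luminescently after 1 h at ambient temperature; 100 microM adenosine served as plate-quality control.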
# GCN5L2 inh: GCN5L2 (KAT2A) acetyltransferase inhibition. GCN5L2 HAT assay, ThioGlo1 CoA-SH fluorescence. Potency, µM (doses to about 58.9 µM), for inactives: top-dose activity change, negative = inhibition, usual class: inhibitors. 0.21% of 390,000 active. AID 504327; note: potency is the fitted concentration of half-maximal effect
#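 ThioGlo1-coupled HAT assay: 20nM GCN5L2, 70uM acetyl-CoA, 75uM H3(1-25) peptide, pH 7.5. Fluorescence read at 340/540nm at start and after 20 min at room temperature.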
# The depositor's hits bear a star; i = inactive; ? = inconclusive; nt = not tested or not shown; ! = repeats disagree. Unless noted, calls come from the whole dose curve; as a rule, active = well fitted curve in the direction sought with a large enough effect; inconclusive = small, poorly fitted or top-dose-only effect, or another doubt; inactive = no such curve, though single readings can be large; an effect the other way counts as inactive or inconclusive. Unless noted, % is set by controls: 0 for no effect and ±100 for the full control effect.
SMILES,GoLoco inh red,Pin1 inh,PGK inhibitor,PI5P4K alpha inh,PI4K2A inh,GCN5L2 inh
CCOCCCNC(=O)/C(C#N)=C/c1cc(C)c(O)c(C)c1,3%,11%,i,1,-6,-12%
Cc1c(C(=O)O)sc2nc(SCC(=O)Nc3ccc(S(=O)(=O)NC(C)(C)C)cc3)[nH]c(=O)c12,10%,-3%,2%,-86*,-2,-6%
O=c1nccc(N/N=C/c2ccccc2O)[nH]1,nt,?,-29%,-24,-53*,-2%
Cc1cc(/C=N/n2c(COc3ccccc3)nc3ccccc3c2=O)c(O)c([N+](=O)[O-])c1,36%,9%,-10%,-51*,-4,-16%
Cc1ccc(OCCn2c(=O)oc3ccc(C)cc32)cc1,5%,-1%,7%,9,-4,-4%
CCOc1ccccc1NC(=O)c1c(NC(=O)Cc2ccccc2)sc2c1CCCC2,nt,3%,0%,nt,1,-1%
O=C(CSc1ccsc1[N+](=O)[O-])N1CCN(c2ccc(Cl)cc2)CC1,24%,-5%,-11%,-62*,-8,-30%
COc1ccc(N=C2S/C(=C\c3ccc(N4CCOCC4)o3)C(=O)N2CCc2c[nH]c3ccccc23)cc1,219%,nt,nt,nt,nt,-12%
CC1(C)CC(=O)C2=C(C1)OC(c1ccncc1)C(C#N)=C2N (stereo unspecified),-3%,2%,0%,-8,3,-4%
Cc1nc(SCc2ccc(O)c([N+](=O)[O-])c2)c([N+](=O)[O-])[nH]1,6%,-8%,7%,?,0,14µM*
OCCCc1nc2n(n1)C(c1cccs1)C=C(c1ccccc1)N2 (stereo unspecified),8%,nt,nt,nt,nt,-29%
CCOC(=O)C1CCN(C(=O)Nc2ccc3nc(-c4ccco4)c(-c4ccco4)nc3c2)CC1,12%,?,?,-70*,?,?
Cn1c(CSCc2ccccc2)nnc1SCC(=O)Nc1ccc(C(=O)O)cc1,12%,-2%,i,-73*,-5,?
Nc1nc(SCC(=O)c2cc(F)ccc2F)n[nH]1,9%,-4%,-7%,-9,4,-14%
COc1ccc(C(c2c(C)[nH]n(C(N)=S)c2=O)C(C#N)C#N)cc1 (stereo unspecified),-3%,-6%,i,-1,25,2%
CC1C2C(C)N(C)C(=O)N(C)C2N(C)C(=O)N1C (stereo unspecified),-1%,?,7%,-2,1,-4%
Clc1ccc(CNc2nc(CN3CCOCC3)nc3scc(-c4ccccc4)c23)cc1,8%,7%,i,19,-6,-2%
COc1ccc(CCNC(=O)c2ccc3c(c2)NC(=O)C(CSCc2cc(C)ccc2C)N3)cc1OC (stereo unspecified),nt,nt,nt,nt,nt,28µM*
CCn1c(NN)nc2sc3c(c2c1=O)CCC3,37%,32%,-9%,-59*,-5,-6%
COc1ccc(C2C(C#N)=C(N)OC3=C2C(=O)CC(C)(C)C3)cc1 (stereo unspecified),11%,-4%,-7%,-5,14,39%
C=CCn1c(SCc2ccccc2F)nc2cc(C(=O)O)ccc2c1=O,nt,-6%,4%,-74*,0,-2%
COc1ccc(C(=O)Nc2ccc(O)c3ccccc23)cc1,nt,1%,-3%,?,-6,nt
O=C(CNC(=O)c1ccc2c(c1)OCO2)NCc1cccs1,nt,0%,3%,-2,-3,0%
O=C(COc1ccc(Cl)cc1Cl)NN1C(=O)C2C3C=CC(C3)C2C1=O (stereo unspecified),-7%,4%,1%,6,2,-26%
O=C(O)c1ccc(N2CCc3ccccc32)c([N+](=O)[O-])c1,nt,2%,0%,-79*,-3,15%
C=C(C)C(=O)Nc1cccc(C2=NOC3(C2)C[C@@H](C(N)=O)N(C(=O)/C=C/C=C/C)C3)c1 (stereo partly specified),-16%,nt,?,-50*,-27,-14%
Oc1ccc(Nc2nc(-c3ccccc3)nc3ccccc23)cc1,nt,3%,5%,-1,-3,-24%
Cc1ccnc(N2C(=O)c3ccccc3C2Nc2cccc(C)c2C)c1 (stereo unspecified),4%,0%,-1%,-2,0,-2%
NS(=O)(=O)c1ccc(-c2ccc(/C=N/Nc3ccc(C(=O)O)cc3)o2)cc1,-1%,23%,-17%,?,6,-1%
N#Cc1c(N)n(C2OC(CO)C(O)C2O)c2ncnc(N)c12 (stereo unspecified),nt,0%,2%,?,-62*,nt
